Sampled rows, rich in hits. Any-hit rate of the full collection: about 3.6%.
DAT uptake mod: human DAT dopamine uptake with cocaine, either direction | Q01959 | LLC-PK1 hDAT cells, [14C]-dopamine uptake with cocaine IC80; actives deviate in either direction | B-score at 10 µM | 1.3% of 110,000 active | AID 449768;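 active means Z score or B-score, a plate-position-corrected score, falls beyond the plate's 99.7% confidence bounds, in either direction; inactive means both scores lie inside the 99.7% bounds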
Target sequence (Q01959 whole entry, looked up): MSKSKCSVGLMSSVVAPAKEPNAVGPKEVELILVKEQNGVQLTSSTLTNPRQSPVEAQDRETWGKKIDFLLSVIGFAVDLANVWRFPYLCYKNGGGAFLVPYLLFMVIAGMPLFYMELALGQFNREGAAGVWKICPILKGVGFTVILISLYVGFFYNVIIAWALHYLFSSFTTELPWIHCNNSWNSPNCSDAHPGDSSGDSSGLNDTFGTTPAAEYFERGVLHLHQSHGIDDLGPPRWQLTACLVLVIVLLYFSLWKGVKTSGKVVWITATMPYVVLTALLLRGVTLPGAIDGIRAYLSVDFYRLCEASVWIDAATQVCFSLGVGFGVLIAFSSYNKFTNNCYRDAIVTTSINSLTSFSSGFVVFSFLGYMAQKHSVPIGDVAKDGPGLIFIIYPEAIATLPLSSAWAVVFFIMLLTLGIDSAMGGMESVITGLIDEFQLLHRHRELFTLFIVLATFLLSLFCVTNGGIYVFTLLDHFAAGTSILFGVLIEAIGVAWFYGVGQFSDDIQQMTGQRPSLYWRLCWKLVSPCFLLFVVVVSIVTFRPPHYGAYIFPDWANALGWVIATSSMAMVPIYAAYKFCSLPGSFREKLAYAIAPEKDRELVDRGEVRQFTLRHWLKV
WT yeast gro inh: growth inhibition of WT yeast, mitochondrial fusion screen. mitochondrial fusion phenotypic screen, WT strain. inhibition, % at 10 µM. 2.1% of 190,000 active. AID 1362; in the data active means inhibition above about 58%; tested in S. cerevisiae
PTEN del growth: growth suppressors of cells with PTEN tumor suppressor deletion. HCT116 PTEN-null viability, CellTiter-Glo, 60 h; hits give low values. viability, % at 10 µM. 1.2% of 140,000 active;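 active means viability at or below a set limit, 4 SD under the median of all tested compounds, cut at about 3.7% in these data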;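 further: PTEN knockout HCT116 line with beta catenin targeted HCT116 as companion control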
bCat KO growth: beta-catenin-lacking colon tumor cell growth suppression. viability, % at 10 µM. HCT116 beta-catenin knockout viability, CellTiter-Glo, 60 h; hits give low values. 1.5% of 140,000 active;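 active means viability at or under a set limit, the compound median less 4 SD, cut at about 6% in these data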
Of the large screens only hits and unclear results are named; the others gave an inactive call.

O=C(O)C1OC2OC3(CCCCC3)OC2C2OC3(CCCCC3)OC12 (centres undefined)	none (no result: DAT uptake mod)
Cc1cccc(NC(=O)c2ccccc2OCC(=O)N2CCCC2)c1C	none (no result: DAT uptake mod, PTEN del growth, bCat KO growth)
C/C(=C\C(=O)c1ccc(Br)cc1)Nc1ccc(Cl)cc1	none (no result: DAT uptake mod)
Cc1cccc(NC(=O)CSc2nc3ccc(NC(=O)CSc4nnnn4-c4ccccc4)cc3s2)c1C	bCat KO growth 2.3 (no result: DAT uptake mod)
COc1ccc(N2CCN(Cc3nc(N)nc(Nc4ccc(C)c(Cl)c4)n3)CC2)cc1	PTEN del growth 1.4, bCat KO growth 0.8
Cc1cc(C)c(C)c(S(=O)(=O)N2CCN(CC(=O)Nc3sccc3C#N)CC2)c1C	none (no result: DAT uptake mod)
FC(F)(F)c1nnc2c(Sc3ccc(Cl)cc3)nc3ccccc3n12	bCat KO growth 2.8
COc1ccccc1Nc1nc(N)nc(CN2CCN(c3ccccc3)CC2)n1	DAT uptake mod 2.5
N=c1c2c(-c3ccccc3)c(-c3ccccc3)n(Cc3ccco3)c2ncn1CCN1CCOCC1	PTEN del growth 1.6, bCat KO growth 1.2 (no result: WT yeast gro inh)
CC(c1ccccc1)N(CCC(c1ccccc1)C1CCOC(C)(C)C1)C(=O)c1ccco1 (centres undefined)	WT yeast gro inh 79.0 (no result: DAT uptake mod)
Cc1cccc(/C=N/NC(=O)Cn2nccc2C)n1	none (no result: DAT uptake mod)
COc1cc(O)cc2c1[C@@H]1Oc3c(ccc(O)c3CC=C(C)C)[C@@H]1CO2	none (no result: WT yeast gro inh, PTEN del growth, bCat KO growth)
CC(C)(C)c1ccc(-c2nnc(SCC(=O)NC3CCS(=O)(=O)C3)n2N)cc1 (centres undefined)	none (no result: DAT uptake mod, PTEN del growth, bCat KO growth)
CN1CCC(=NNC(=O)c2ccc(N(Cc3ccccc3Cl)S(C)(=O)=O)cc2)CC1	none (no result: DAT uptake mod)
CSc1sc(C)cc1/C=N/O	none (no result: DAT uptake mod)
CCN(CC)S(=O)(=O)c1ccc2c(c1)C(=NO)c1cc(S(=O)(=O)N(CC)CC)ccc1-2	PTEN del growth 2.8, bCat KO growth 1.3
Cc1ccc(CNC(=O)C2(c3cccs3)CCOCC2)cc1	none (no result: DAT uptake mod)
Cc1ccc(NC(=O)CSc2nnc(Cc3cccn3C)n2-c2ccc(F)cc2)c(C)c1	none
COc1cc(OC)c(NS(=O)(=O)c2cc(C(=O)OC(C)C(=O)NC3CC3)c(Cl)cc2Cl)cc1Cl (centres undefined)	none (no result: DAT uptake mod)
C=CCOC(=O)C1=C[C@@H](c2csc3ccccc23)C[C@@H](OCCCCO)O1	none (no result: WT yeast gro inh, PTEN del growth, bCat KO growth)
CSc1sc(C(=O)O)c2c1C(=O)CCC2	DAT uptake mod -2.3
O=C(/C=C/c1ccc(Br)cc1)NC(=S)Nc1ccc(S(=O)(=O)Nc2nccs2)cc1	none (no result: DAT uptake mod)
CC(C)C(=O)NCCc1nc2ccccc2n1CCCOc1ccc(Cl)cc1	WT yeast gro inh 70
CCOC(=O)C1CCCN(C(=O)c2cc3nc(-c4cccc(OC)c4)cc(C(F)(F)F)n3n2)C1 (centres undefined)	DAT uptake mod 2.7
CN(Cc1cccs1)c1nc(-c2cccnc2)nc2ccccc12	WT yeast gro inh 64.3 (no result: DAT uptake mod, PTEN del growth, bCat KO growth)
CCCc1ccccc1OCCNC(=O)c1cc(=O)n(C)c(=O)n1C	none (no result: DAT uptake mod, PTEN del growth, bCat KO growth)
CC(=O)c1ccc(Sc2nnnn2-c2ccccc2)c([N+](=O)[O-])c1	bCat KO growth 5.7 (no result: DAT uptake mod)
O=[N+]([O-])c1ccc(N/N=C\c2cccn2-c2ccccc2)nc1	WT yeast gro inh 61 (no result: DAT uptake mod, PTEN del growth)
CCN(CC)C(=O)C1CCN(S(=O)(=O)c2ccc3oc4ccccc4c3c2)CC1	DAT uptake mod 2.3
CC(=O)c1c(C)nc(-c2ccccc2)nc1NC(=O)C(C)C	none
Cc1nn(Cc2ccc(Cl)cc2Cl)c(C)c1NC(=O)NC12CC3CC(CC(C3)C1)C2	WT yeast gro inh 68
COC(=O)c1ccc(C(=O)N(CCN(C)C)c2nc3c(Cl)cccc3s2)cc1	none (no result: DAT uptake mod, PTEN del growth, bCat KO growth)
COCCCn1c(=S)[nH]c2sc3c(c2c1=O)CCCS3	none (no result: DAT uptake mod, PTEN del growth, bCat KO growth)
Cc1ccc(C(=O)NC(=S)Nc2cccc(-c3nc4ccccc4s3)c2)cc1	none (no result: DAT uptake mod)
O=C(Nc1ccccc1)C1=C[C@@H](c2ccccc2)C[C@@H](OCc2ccc(CO)cc2)O1	none (no result: PTEN del growth, bCat KO growth)
C=CCn1c(O)c(C2=c3ccccc3=NC2=O)sc1=Nc1ccc(O)cc1	WT yeast gro inh 94 (no result: PTEN del growth, bCat KO growth)
Cc1ccc(OCCNC(=O)C(=O)NCc2ccco2)cc1	none (no result: DAT uptake mod, PTEN del growth, bCat KO growth)
c1ccc(NCc2nc3ccccc3n2CCOc2ccccc2)cc1	WT yeast gro inh 77.2 (no result: DAT uptake mod)
O=S(=O)(Nc1ccc(-c2csc(-c3ccccc3)n2)cc1)c1ccc(F)cc1	WT yeast gro inh 92
Cc1cc(Nc2ccccc2)c2c([N+](=O)[O-])ccc(C)c2n1	WT yeast gro inh 71 (no result: DAT uptake mod)
OCCN(CCO)c1ncnc2c1sc1nc(N3CCOCC3)c3c(c12)CCCC3	DAT uptake mod 4.06
CC1CCN(c2ncnc3c2cnn3-c2ccccc2)CC1	none
Cc1ccccc1Oc1cccc(C(=O)/C(C#N)=C/N(C)C)c1	none
O/N=C/c1cc(Br)cc(Br)c1OCc1ccccc1	WT yeast gro inh 60
Cc1cccc(NC(=S)NCCC(c2ccccc2)c2ccccc2)c1	WT yeast gro inh 68.8 (no result: DAT uptake mod)
OC[C@@H](O)C1OC2NC(=S)OC2C1O (some centres undefined)	none (no result: DAT uptake mod, PTEN del growth, bCat KO growth)
Cc1ccccc1NC(=O)CSCC(=O)Nc1ccccc1C	none
C/C(N)=C(/C#N)C(=O)CSc1nnnn1-c1ccccc1	WT yeast gro inh 94
Fc1ccc(-c2n[nH]c(=S)c3ccccc23)cc1	none (no result: DAT uptake mod, PTEN del growth, bCat KO growth)

Screening data deposited in PubChem by several laboratories.
